# System: Plasmodium falciparum NF54
# Assay: growth inhibition relative to untreated control; higher = more inhibition
# Settings: 72 h
# Procedure, shortened: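 In dark 96-well half-area plates, each well held 100 μL of P. falciparum NF54 ring-stage culture at 1% parasitemia and 1% hematocrit. The cultures received a single test-compound dose of 5 μM or 1 μM and were kept at 37 °C for 72 h, in minimal RPMI either plain or enriched with folate (2.2 μM), pABA (7.3 μM), pHBA (7.3 μM), tyrosine (111 μM), phenylalanine (90 μM) and tryptophan. SYBR Green staining gave growth inhibition, expressed against untreated wells, with uninfected erythrocytes serving as the background.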
# [1] = 1 µM, MM + chorismate end-products (CM screening medium)
# [2] = 5 µM, MM + chorismate end-products (CM screening medium)
Structure (SMILES),growth inhibition [1],"growth inhibition (1 µM, minimal medium (MM))",growth inhibition [2],"growth inhibition (5 µM, minimal medium (MM))"
O=C(Nc1ccc(C(F)(F)F)c(C(F)(F)F)c1)c1cc(Cl)ccc1O,93.1%,95%,> 100%,92.5%
CN1CCCN(C(c2ccccc2)c2ccc(Cl)cc2)CC1 (centres undefined),< 0%,< 0%,33.8%,17.6%
COc1ccccc1CNC(=O)c1cc(C2CC2)nc2c1cnn2C(C)C,82.9%,79.8%,87.1%,91.4%
Nc1ncc(Br)cc1-c1nc2cc(Cl)cnc2[nH]1,61.7%,< 0%,67.3%,89.1%
CS(=O)(=O)N1CCC(CCn2nc(Cc3cccc4ccccc34)c3c(N)ncnc32)CC1,< 0%,24.3%,41.3%,< 0%
Cc1cc(OCC(=O)Nc2ccc(C(C)C)cc2)n(C)c(=O)c1C#N,18.1%,33%,18.4%,21%
O=C(C(Cc1c[nH]c2ccccc12)NS(=O)(=O)c1ccc(Cl)cc1)N1CCCCC1 (centres undefined),58%,56.9%,96.8%,88.7%
COc1ccc(-c2cnc3ccc(NCc4ccc(S(N)(=O)=O)cc4)nn23)cn1,73.3%,77.2%,95.9%,92.1%
CC(C)(C)[C@H]1CC[C@H](CC2=C(O)C(=O)c3ccccc3C2=O)CC1,97.5%,95.2%,94.8%,93.4%
Cc1nc(-c2ccccn2)nc(NCCc2ccc(S(C)(=O)=O)cc2)c1Cl,32.5%,< 0%,8.44%,< 0%
COc1cc(NC(=O)Cc2nn(C)c(=O)c3ccccc23)ccc1Cl,16.1%,5.71%,15.2%,< 0%
Cc1ccc(-c2cc(C(=O)Nc3cccnc3)c3cc(Br)ccc3n2)cc1,92.4%,95.2%,98.3%,86.3%
COc1ccc(C2=NCCN2)cc1-c1cn(-c2cccc(C3=NCCN3)c2)nn1,84.5%,80.4%,> 100%,91.6%
CC(=O)NCC1CN(c2ccc(-c3ccc(CNCc4cn[nH]n4)cc3)c(F)c2)C(=O)O1 (centres undefined),4.9%,< 0%,34.6%,< 0%
CCc1c(C)nc(-n2nc(C)cc2NC(=O)c2ccccc2SC)[nH]c1=O,72.1%,60.2%,86.1%,79.9%
C[C@@H]1[C@H](O)[C@@H](C)/C=C/C=C/C=C/C=C/C=C/C=C/C=C/[C@H](O[C@@H]2O[C@H](C)[C@@H](O)[C@H](N)[C@@H]2O)C[C@@H]2O[C@](O)(C[C@@H](O)C[C@@H](O)[C@H](O)CC[C@@H](O)C[C@@H](O)CC(=O)O[C@H]1C)C[C@H](O)[C@H]2C(=O)O,86.2%,89.8%,> 100%,97.9%

Structure (SMILES),growth inhibition [1],"growth inhibition (1 µM, minimal medium (MM))",growth inhibition [2],"growth inhibition (5 µM, minimal medium (MM))"
O=C(Nc1nc(-c2ccccn2)cs1)C1CC1c1ccccc1F (centres undefined),16%,< 0%,54.3%,26.1%
O=C(NCc1ccco1)N1CCN(Cc2ccc(Cl)s2)CC1,12.8%,2.55%,21%,5.16%
Cc1noc(C)c1COc1cccc(C(=O)N=c2[nH]cccc2C)c1,< 0%,< 0%,< 0%,< 0%
OC[C@H]1O[C@@H](n2c3ccc(Cl)cc3c3c(-c4cc5ccccc5o4)ncnc32)C(O)[C@H]1O (some centres undefined),1.89%,13.6%,63.8%,30%
Brc1c(-c2ccc3c(c2)OCO3)nc2ncccn12,< 0%,< 0%,29.5%,< 0%
NCC(=O)N1CCn2c(nc(-c3ccccc3)c2Nc2ccc3c(c2)OCO3)C1,99.3%,> 100%,> 100%,93.2%
Cc1ncc(-c2ccnc(Nc3ccc(S(C)(=O)=O)cc3)n2)n1C(C)C,67%,59.4%,42.1%,45.6%
c1ccc(Oc2ccc(-c3cc(N4CCOCC4)[nH]n3)cc2)cc1,> 100%,< 0%,7.27%,< 0%
COc1ccc(CCN2CCC(NCc3cccc(N(C)C)c3)CC2)cc1,88.1%,> 100%,> 100%,94.6%
COc1cccc(CC(=O)N2CCC(n3c(C)nc4ccc(F)cc43)CC2)c1,> 100%,> 100%,> 100%,95.6%
COc1ccccc1C(C)NCC(=O)Nc1cc(C(F)(F)F)ccc1Cl (centres undefined),86.1%,85.5%,88.6%,88%
Cc1cc(O)nc(-n2nc(C)cc2C)n1,5.27%,< 0%,< 0%,< 0%
CCc1ccc(S(=O)(=O)Nc2cc(CN3CCN(CCC(C)C)CC3)ccc2C)cc1,31.6%,4.88%,64.6%,13.6%
COc1cccc(-n2nnnc2S(C)(=O)=O)c1,19.7%,29.5%,35%,8.78%
O=C(Nc1ccc(N2CCNCC2)nc1)c1oc(-c2ccccc2)nc1C(F)(F)F,91.7%,> 100%,96.6%,89.9%
